The campaign covered roughly 71,000 compounds. About 1,300 (1.8%) were called active. The call rests on the fitted dose curve. The entries come from a sample that favours actives as a whole.
Molecular target: Beta-lactamase (Escherichia coli (strain K12)) (UniProt P00811)
Assay: Promiscuous and Specific Inhibitors of AmpC Beta-Lactamase (assay without detergent); on activity change, negative = inhibition: % of control where 0% means no effect
Settings: AmpC nitrocefin hydrolysis, absorbance 480 nm, no detergent; series mostly up to 28.7 µM; activity change, negative = inhibition: at the top concentration
Experimental: NIH Molecular Libraries Screening Centers Network [MLSCN]
NIH Chemical Genomics Center [NCGC]
PI Name: Shoichet, Brian K.
This aggregation profiling approach exploits the sensitivity of aggregate formation to detergent. Inhibition of b-lactamase is measured in the presence and absence of 0.01% Triton X-100. See Pubchem assay "Promiscuous and Specific Inhibitors of AmpC Beta-Lactamase (assay with detergent)" for related screen. Compounds that inhibit only in the absence of detergent are considered likely promiscuous aggregators.
A screen of 1,030 compounds was performed in Brian Shoichet's lab in 96-well format. AmpC activity was measured by following the absorbance at 480 nm. Nitrocefin is a chromogenic substrate: while nitrocefin is yellow (lmax 390 nm), the product of its hydrolysis is red (lmax 486 nm, 17,000 M-1). AmpC beta lactamase was provided by Brian Shoichet and Brian Feng, UCSF.
NCGC Assay Protocol Summary:
20 mM phosphate buffer, pH 7.0
Triton X-100: No Detergent screen: 0.0001%, Detergent screen: 0.01%.
Buffer in columns 3 and 4 as negative control (no enzyme).
5.3 nM AmpC in columns 1, 2, 5-48. Titration of UCSF compound 9 control (from 10 mM, then 1:2) pin-transferred to column 2. Column 1 is neutral (100% activity).
Six uL of reagents were dispensed to 1536-well Greiner black clear bottom plates. Compounds and controls (23 nL) were transferred via Kalypsys PinTool. The plates were incubated for 15 min at room temperature, and then 2 uL of 800 uM solution of nitrocefin was added to start the reaction. The plates were immediately transferred to and read every 20 seconds for 4 min on ViewLux (Perkin-Elmer) High-throughput CCD imager using 480 nm absorbance protocol. During dispense, reagent bottles were kept submerged into 4 deg C water bath.
Keywords: NIH Roadmap, MLSCN, MLI, MLSMR, qHTS, NCGC, AmpC Beta-Lactamase, Aggregation.
Potency means the concentration at half of the fitted maximal effect.

Chain of Beta-lactamase (Escherichia coli (strain K12)) (P00811 whole entry, looked up): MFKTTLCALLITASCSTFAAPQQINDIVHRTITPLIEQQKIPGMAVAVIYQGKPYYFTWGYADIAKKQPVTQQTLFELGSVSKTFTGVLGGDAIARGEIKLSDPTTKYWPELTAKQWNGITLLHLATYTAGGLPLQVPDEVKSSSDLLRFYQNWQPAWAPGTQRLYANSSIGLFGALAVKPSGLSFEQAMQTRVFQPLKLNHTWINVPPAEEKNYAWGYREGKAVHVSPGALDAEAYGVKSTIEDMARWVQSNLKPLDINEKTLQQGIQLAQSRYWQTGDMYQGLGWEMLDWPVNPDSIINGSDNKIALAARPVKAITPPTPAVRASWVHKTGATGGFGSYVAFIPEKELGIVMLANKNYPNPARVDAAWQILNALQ

| SMILES | Potency | activity change, negative = inhibition |
| --- | --- | --- |
| CNC(=O)Nc1cc(C(C)(C)C)no1 | – | 0.5% (inactive) |
| CCN1CCCC1CNC(=O)Cn1cnc2ccc(S(=O)(=O)N3CCC(C)CC3)cc2c1=O (configuration not stated) | – | 28.6% (inactive) |
| Cc1ccc(C)c(N2CCN(C(=O)CCCCn3c(=O)[nH]c4ccccc4c3=O)CC2)c1 | – | 69.6% (inactive) |
| CNC(=O)CN1C(=O)c2ccccc2S1(=O)=O | 3.98 µM [single pt active] (active) | – |
| N#CCCN1CCN(S(=O)(=O)c2ccc(S(=O)(=O)NC3CCCCC3)cc2)CC1 | – | 67.1% (inactive) |
| O=C(CCCn1c(SCC(=O)c2ccc(F)cc2)nc2ccccc2c1=O)NCc1ccco1 | – | -3.1% (inactive) |
| COc1cccc(-c2nnc(NC(=O)c3ccc(S(=O)(=O)N(CC(C)C)CC(C)C)cc3)o2)c1 | 7.94 µM (active) | – |
| CCOc1ccccc1C1CC(c2ccccc2)Nc2nc(N)nn21 (configuration not stated) | 3.98 µM [single pt active] (active) | – |
| Cc1noc(C)c1S(=O)(=O)N1CCCC(C(=O)Nc2nccs2)C1 (configuration not stated) | 3.98 µM [single pt active] (active) | – |
| COc1ccc2oc(=O)c(C(=O)O)cc2c1 | – | -7.1% (inactive) |
| C=CCNc1nnc(SCC(=O)N2CCCCC2)c2ccccc12 | – | -5.9% (inactive) |
| Cc1ccc(C2CC(c3cccc(Br)c3)n3nc(N)nc3N2)cc1 (configuration not stated) | – | 55.1% (inactive) |
| CN(c1ccccc1)c1ccc(/C=c2\s/c(=C(/C#N)C(=O)C(C)(C)C)n(Cc3ccco3)c2=O)cc1 | 10 µM (active) | – |
| O=C(NCc1ccco1)C1CCCN(S(=O)(=O)c2cnc[nH]2)C1 (configuration not stated) | 3.98 µM [single pt active] (active) | – |
| CC(=O)Oc1ccc2c(C)c(CC(C)O)c(=O)oc2c1 (configuration not stated) | – | 0.7% (inactive) |
| CCOC(=O)N1CCC(NC(=O)c2cnn3ccccc23)CC1 | 3.98 µM [single pt active] (active) | – |
| COc1cc2ccccc2cc1C(=O)Nc1ccc(S(=O)(=O)Nc2cc(C)on2)cc1 | – | -17% (inactive) |
| C=CC(=C)CCC=C(C)C | – | -13.4% (inactive) |
| CCCN1CCN(CCCNC(=O)CN2C(=O)COc3ccccc32)CC1 | – | -4.1% (inactive) |
| Oc1ccc2ccccc2c1C=NCc1c(O)ccc2ccccc12 | – | -20.6% [at 5.75 µM] (inactive) |
| NCC[Se][Se]CCN | – | 1.6% [at 5.75 µM] (inactive) |
| Cc1nc(N2CCN(c3ncccn3)CC2)c2oc3ccccc3c2n1 | – | 56.3% (inactive) |
| COc1ccc(Cc2nnc(NC(=O)Cc3cccs3)s2)cc1 | 12.6 µM (active) | – |
| CCOC(=O)C1(C(F)(F)F)N=C(N(C)C)OC(N(C)C)=N1 | – | -6.4% (inactive) |

| SMILES | Potency | activity change, negative = inhibition |
| --- | --- | --- |
| O=C(Oc1ccc(-c2nc(-c3ccccn3)no2)cc1)c1ccccc1 | – | 0.2% (inactive) |
| Nc1nc2n(n1)C(c1ccco1)CC(c1ccc(Cl)c(Cl)c1)N2 (configuration not stated) | – | 67.6% (inactive) |
| CCOc1ccccc1C(=O)NCCCn1ccnc1 | – | -7.7% (inactive) |
| CCOc1ccc(CCNC(=O)C2CCN(c3ccc(N4CCOCC4)nn3)CC2)cc1OCC | – | 73.5% (inactive) |
| COc1cccc(NC(=O)C2CCCN2C(=O)OCc2ccccc2)c1 (configuration not stated) | – | 9.3% (inactive) |
| O=C(NCc1ccccn1)c1cc2ccccc2oc1=O | – | 0.3% (inactive) |
| O=C(CN1C(=O)COc2ccccc21)NCCN1CCc2ccccc2C1 | – | 8.7% (inactive) |
| CC(C)(O)C#Cc1ccc(C(=O)N2CCC(C(N)=O)(N3CCCCC3)CC2)cc1 | – | -9.6% (inactive) |
| CN1CCN(S(=O)(=O)c2ccc3[nH]cc(C(=O)O)c(=O)c3c2)CC1 | – | -10% (inactive) |
| O=C(NCc1ccco1)c1nc(-c2ccccc2)n(-c2ccccc2)n1 | – | 8.2% (inactive) |
| CCOc1ccc(S(=O)(=O)n2ccnc2)c2ccccc12 | 3.98 µM [single pt active] (active) | – |
| CCOC(=O)N1CCC(Nc2c(NCCN3CCN(c4cccc(Cl)c4)CC3)c(=O)c2=O)CC1 | 3.98 µM [single pt active] (active) | – |
| C=CCSc1nnc(Cn2c(=O)sc3ccccc32)n1C | 3.98 µM [single pt active] (active) | – |
| CCCNS(=O)(=O)c1ccc(CCC(=O)NCc2cccnc2)cc1 | – | 11.5% (inactive) |
| COc1ccccc1NC(=O)C1=C(C)Nc2ncnn2C1c1ccc(C)o1 (configuration not stated) | – | 2.7% (inactive) |
| CCOC(=O)Cc1csc(NC(=O)C(C)(C)C)n1 | – | 4.6% (inactive) |
| CC1(C)SC2c3ccccc3C(=O)N2[C@@H]1C(=O)NCc1ccco1 (some centres not stated) | – | 7.2% (inactive) |
| CS(=O)(=O)N(CC(=O)N1CCN(Cc2ccc3c(c2)OCO3)CC1)c1ccc2c(c1)OCO2 | – | 68.3% (inactive) |
| O=C(C1=C(O)C(=O)N(c2ncccn2)C1c1cccs1)c1ccco1 (configuration not stated) | – | -10.9% (inactive) |
| O=C(CCN1C(=O)C2C3C=CC(C3)C2C1=O)Nc1ccccc1F (configuration not stated) | inactive | – |
| Cn1c(C(=O)N2CCC(C(N)=O)CC2)cc2c(=O)n(C)c3ccccc3c21 | – | 23% (inactive) |
| CC(C)c1nnc(NC(=O)C2CCCN2S(=O)(=O)c2ccc(Cl)cc2)s1 (configuration not stated) | – | 10.4% (inactive) |
| Cc1oc2nc(SCC(=O)NCc3cccnc3)nc(N)c2c1C | – | -1.9% (inactive) |
| COc1ccc(-c2nc(CS(=O)CC(=O)NCc3cccnc3)c(C)o2)cc1OC (configuration not stated) | 3.98 µM [single pt active] (active) | – |

| SMILES | Potency | activity change, negative = inhibition |
| --- | --- | --- |
| Cc1cc(C)c(C#N)c(SCc2ccc3c(c2)OCO3)n1 | – | -11.5% (inactive) |
| Cc1ccc(NC(=O)C2CC(c3ccc(F)cc3)=NO2)cc1 (configuration not stated) | – | 9.7% (inactive) |
| CCOC(=O)CSc1nc2c(sc(=S)n2CCc2ccccc2)c(=O)n1Cc1ccco1 | – | -13.5% (inactive) |
| CCOc1ccccc1NC(=O)C1CCN(S(=O)(=O)c2c(C)nn(C)c2C)CC1 | – | 74.2% (inactive) |
| Cc1nc(-c2ccc(NC(=O)c3cccs3)cc2)cs1 | – | -19.2% (inactive) |
| CC1=CC(=O)C2=C(C)C[C@H](O)[C@@H]3[C@@H](OC(=O)[C@H]3C)[C@H]12 | – | 1.9% (inactive) |
| COC(=O)N1CCC2(CCCN(Cc3ccccc3OC)C2)CC1 | – | 0.4% (inactive) |
| COc1ccc(C(=O)N(Cc2ccc(N(C)C)cc2)C2CCS(=O)(=O)C2)cc1 (configuration not stated) | – | 37.7% (inactive) |
| COc1ccc2oc(=O)c(C(=O)N3CCN(c4ccccc4F)CC3)cc2c1 | – | 43.1% (inactive) |
| COc1cccc2c(=O)n(CC(=O)N3CCCCCC3)ccc12 | – | 7.4% (inactive) |
| O=C(c1ccco1)N1CCN(C(=O)C2CC(c3ccc(F)cc3)=NO2)CC1 (configuration not stated) | 3.98 µM [single pt active] (active) | – |
| COc1ccccc1N1CCN(c2nc3ccccc3n3nnnc23)CC1 | – | 33.4% (inactive) |
| CC(C)NC(=O)N1CC[C@@]2(CCCN(C(=O)c3cccn3C)C2)C1 | – | 15.4% (inactive) |
| COc1ccc(C)cc1S(=O)(=O)NC1CCCCC1 | – | 23.8% (inactive) |
| CCOc1ccc(Cn2nnc(C(=O)NCc3ccccc3)c2N)cc1 | 3.16 µM [single pt active] (active) | – |
| Oc1c(Cl)cc(Cl)c(Cl)c1Cc1c(O)c(Cl)cc(Cl)c1Cl | 5.01 µM (active) | – |
| c1ccc(Nc2nc(-c3ccncc3)cs2)nc1 | – | 27.9% (inactive) |
| O=C(CCCn1c(=O)[nH]c2cc(Cl)ccc2c1=O)NCCN1CCN(c2ccccc2)CC1 | – | 92.9% (inactive) |
| O=C(CCn1c(=O)[nH]c2ccccc2c1=O)NCCCN1CCN(c2cccc(Cl)c2)CC1 | – | 96.8% (inactive) |
| Cc1ccnc(SCCn2c(N(C)Cc3ccccc3)nc3c2c(=O)n(C)c(=O)n3C)n1 | – | -2.9% (inactive) |
| Fc1ccc2nc(Nc3nc4c(s3)CCCC4)sc2c1 | – | -20.6% (inactive) |
| N#CC(=C1SC=CS1)c1nc(-c2ccccc2)cs1 | 15.8 µM [single pt active] (active) | – |
| CCOC(=O)c1ccc(NC(=O)CS(=O)(=O)c2cn(CC)c3ccccc23)cc1 | – | -12.7% (inactive) |
| CCOC(=O)c1ccc(-n2c(C)nc3c(cnn3-c3ccccc3C)c2=O)cc1 | – | 49.2% (inactive) |

Reference: PubChem BioAssay AID585 (National Center for Advancing Translational Sciences (NCATS), 2007)
